Results: the supplement of paper PMC11732987, “Enantioselective OTUD7B fragment discovery through chemoproteomics screening and high-throughput optimisation” (Communications Chemistry, 2025)

Columns and labels:
Assay in all cases: log2 ratio of Biotin-Ahx-Ub-VS probe labelling (fragment/DMSO); higher = less target engagement (more negative = stronger competition), active = hit call of the paper (q ≤ 0.05, log2 ratio ≤ -1)
Conditions in all cases: compound concentration: 200 uM; treatment time: 3 h
USP42 = biological target: T1, USP42 (UniProt Q9H9J4)
T1 sequence (whole entry): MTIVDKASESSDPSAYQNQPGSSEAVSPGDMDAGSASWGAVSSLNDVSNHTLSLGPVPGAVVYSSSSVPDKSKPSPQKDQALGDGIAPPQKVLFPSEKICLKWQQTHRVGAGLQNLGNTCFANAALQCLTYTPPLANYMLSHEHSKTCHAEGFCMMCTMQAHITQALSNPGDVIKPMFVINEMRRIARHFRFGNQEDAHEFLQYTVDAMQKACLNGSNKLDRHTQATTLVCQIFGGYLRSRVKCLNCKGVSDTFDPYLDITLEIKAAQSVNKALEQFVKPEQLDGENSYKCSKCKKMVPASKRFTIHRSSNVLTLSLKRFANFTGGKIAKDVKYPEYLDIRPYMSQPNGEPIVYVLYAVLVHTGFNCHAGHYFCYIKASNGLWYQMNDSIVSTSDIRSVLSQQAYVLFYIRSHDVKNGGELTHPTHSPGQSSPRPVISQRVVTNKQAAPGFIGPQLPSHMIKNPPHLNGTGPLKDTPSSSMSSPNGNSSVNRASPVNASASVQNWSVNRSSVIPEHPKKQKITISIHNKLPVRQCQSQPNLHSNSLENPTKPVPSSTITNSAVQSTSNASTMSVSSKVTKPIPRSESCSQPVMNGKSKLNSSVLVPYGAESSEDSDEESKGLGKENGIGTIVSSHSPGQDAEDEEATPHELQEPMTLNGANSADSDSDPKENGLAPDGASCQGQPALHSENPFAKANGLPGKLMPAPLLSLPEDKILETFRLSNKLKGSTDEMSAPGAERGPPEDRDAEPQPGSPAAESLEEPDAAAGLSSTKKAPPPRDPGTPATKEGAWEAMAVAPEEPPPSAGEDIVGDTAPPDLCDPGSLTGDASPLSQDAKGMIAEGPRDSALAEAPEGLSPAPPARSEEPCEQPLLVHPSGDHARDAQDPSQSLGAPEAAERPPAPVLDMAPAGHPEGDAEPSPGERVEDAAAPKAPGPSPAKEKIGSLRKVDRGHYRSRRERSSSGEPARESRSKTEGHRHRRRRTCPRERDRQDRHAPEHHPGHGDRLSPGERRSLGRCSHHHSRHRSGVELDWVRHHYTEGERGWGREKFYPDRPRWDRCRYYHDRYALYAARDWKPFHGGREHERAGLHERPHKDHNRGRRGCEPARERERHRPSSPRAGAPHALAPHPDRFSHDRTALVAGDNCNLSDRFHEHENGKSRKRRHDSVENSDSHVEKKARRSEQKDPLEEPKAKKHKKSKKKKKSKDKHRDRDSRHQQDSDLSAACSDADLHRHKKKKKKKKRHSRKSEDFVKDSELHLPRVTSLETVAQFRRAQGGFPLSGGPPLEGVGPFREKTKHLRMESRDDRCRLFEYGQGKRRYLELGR
Outline: (§1)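 HEK293T lysate (495 µg per sample, in Tris/CHAPS/IGEPAL buffer with protease inhibitors) was exposed in triplicate for 3 h to fragment at 200 µM or to vehicle, then to Biotin-Ahx-Ub-VS at 0.5 µM final for 1 h. Labelled DUBs were enriched on NeutrAvidin, digested with LysC and trypsin, and analysed by diaPASEF LC-MS/MS. Spectronaut label-free quantities were normalised to the global median, and values are average log2 ratios of fragment over vehicle from an unpaired t-test. Only proteins with ≥2 unique peptides were used.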

USP46 = USP46 (UniProt P62068)
Outline: as §1

USP47 = biological target: T2, USP47 (UniProt Q96K76)
T2 sequence (whole entry): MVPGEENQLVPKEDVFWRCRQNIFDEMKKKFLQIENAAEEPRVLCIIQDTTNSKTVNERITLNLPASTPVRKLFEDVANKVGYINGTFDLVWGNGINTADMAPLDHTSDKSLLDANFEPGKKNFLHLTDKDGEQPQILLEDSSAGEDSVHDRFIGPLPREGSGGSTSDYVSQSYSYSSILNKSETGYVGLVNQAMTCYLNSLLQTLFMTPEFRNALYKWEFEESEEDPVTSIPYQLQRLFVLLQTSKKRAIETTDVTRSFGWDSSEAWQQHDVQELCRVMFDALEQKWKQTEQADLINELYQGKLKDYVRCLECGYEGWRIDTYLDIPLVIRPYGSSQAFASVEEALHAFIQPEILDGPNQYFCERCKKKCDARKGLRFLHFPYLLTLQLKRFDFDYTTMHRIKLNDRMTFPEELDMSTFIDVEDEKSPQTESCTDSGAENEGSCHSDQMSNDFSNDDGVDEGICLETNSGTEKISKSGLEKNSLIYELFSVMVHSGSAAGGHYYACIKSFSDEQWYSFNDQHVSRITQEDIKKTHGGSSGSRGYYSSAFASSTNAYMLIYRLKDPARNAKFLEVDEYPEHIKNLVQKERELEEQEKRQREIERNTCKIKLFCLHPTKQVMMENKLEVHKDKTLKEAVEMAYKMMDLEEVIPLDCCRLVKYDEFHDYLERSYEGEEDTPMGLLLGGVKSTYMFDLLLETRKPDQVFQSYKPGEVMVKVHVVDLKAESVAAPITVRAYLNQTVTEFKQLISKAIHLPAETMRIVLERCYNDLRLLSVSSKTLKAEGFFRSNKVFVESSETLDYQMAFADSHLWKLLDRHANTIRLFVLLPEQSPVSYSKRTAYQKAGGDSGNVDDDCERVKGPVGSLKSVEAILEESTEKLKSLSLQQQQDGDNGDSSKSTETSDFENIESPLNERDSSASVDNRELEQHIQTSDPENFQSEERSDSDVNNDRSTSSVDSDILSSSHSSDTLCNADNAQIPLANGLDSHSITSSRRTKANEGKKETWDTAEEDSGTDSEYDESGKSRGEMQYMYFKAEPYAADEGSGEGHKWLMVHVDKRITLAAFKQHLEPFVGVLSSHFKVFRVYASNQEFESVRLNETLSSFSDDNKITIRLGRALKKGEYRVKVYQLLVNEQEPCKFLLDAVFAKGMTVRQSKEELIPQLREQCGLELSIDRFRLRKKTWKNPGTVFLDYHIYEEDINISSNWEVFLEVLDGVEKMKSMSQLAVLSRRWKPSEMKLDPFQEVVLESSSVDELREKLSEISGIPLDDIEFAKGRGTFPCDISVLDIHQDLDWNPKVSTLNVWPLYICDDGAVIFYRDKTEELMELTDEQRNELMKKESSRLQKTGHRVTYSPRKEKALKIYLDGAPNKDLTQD
Outline: as §1

USP48 = biological target: T3, USP48 (UniProt Q86UV5)
T3 sequence (whole entry): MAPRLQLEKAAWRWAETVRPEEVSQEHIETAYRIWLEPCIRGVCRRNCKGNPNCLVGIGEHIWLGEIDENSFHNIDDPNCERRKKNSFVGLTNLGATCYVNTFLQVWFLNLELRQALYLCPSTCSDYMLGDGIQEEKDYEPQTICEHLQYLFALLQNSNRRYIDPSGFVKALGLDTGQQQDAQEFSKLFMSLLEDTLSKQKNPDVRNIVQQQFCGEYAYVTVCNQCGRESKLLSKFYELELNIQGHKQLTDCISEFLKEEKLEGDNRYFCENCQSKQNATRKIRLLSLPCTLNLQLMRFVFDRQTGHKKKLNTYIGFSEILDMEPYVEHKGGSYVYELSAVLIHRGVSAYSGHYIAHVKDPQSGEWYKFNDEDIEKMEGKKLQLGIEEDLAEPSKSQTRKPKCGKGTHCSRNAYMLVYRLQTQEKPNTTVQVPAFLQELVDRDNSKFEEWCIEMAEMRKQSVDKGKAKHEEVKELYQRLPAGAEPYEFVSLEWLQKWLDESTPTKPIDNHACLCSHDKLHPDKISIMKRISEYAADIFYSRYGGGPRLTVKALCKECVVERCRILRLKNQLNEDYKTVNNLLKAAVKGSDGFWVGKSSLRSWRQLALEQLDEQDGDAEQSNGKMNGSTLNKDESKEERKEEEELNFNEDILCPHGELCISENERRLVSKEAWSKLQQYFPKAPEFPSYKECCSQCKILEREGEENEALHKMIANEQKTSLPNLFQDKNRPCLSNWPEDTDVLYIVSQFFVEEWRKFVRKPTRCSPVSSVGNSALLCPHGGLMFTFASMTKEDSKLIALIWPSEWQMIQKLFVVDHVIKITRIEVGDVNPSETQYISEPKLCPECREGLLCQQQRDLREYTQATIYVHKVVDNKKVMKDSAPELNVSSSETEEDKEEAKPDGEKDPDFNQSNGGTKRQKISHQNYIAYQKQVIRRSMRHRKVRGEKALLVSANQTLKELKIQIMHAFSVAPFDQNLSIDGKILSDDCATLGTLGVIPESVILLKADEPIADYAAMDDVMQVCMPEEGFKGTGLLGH
Outline: as §1

USP5 = biological target: T4, USP5 (UniProt P45974)
T4 sequence (whole entry): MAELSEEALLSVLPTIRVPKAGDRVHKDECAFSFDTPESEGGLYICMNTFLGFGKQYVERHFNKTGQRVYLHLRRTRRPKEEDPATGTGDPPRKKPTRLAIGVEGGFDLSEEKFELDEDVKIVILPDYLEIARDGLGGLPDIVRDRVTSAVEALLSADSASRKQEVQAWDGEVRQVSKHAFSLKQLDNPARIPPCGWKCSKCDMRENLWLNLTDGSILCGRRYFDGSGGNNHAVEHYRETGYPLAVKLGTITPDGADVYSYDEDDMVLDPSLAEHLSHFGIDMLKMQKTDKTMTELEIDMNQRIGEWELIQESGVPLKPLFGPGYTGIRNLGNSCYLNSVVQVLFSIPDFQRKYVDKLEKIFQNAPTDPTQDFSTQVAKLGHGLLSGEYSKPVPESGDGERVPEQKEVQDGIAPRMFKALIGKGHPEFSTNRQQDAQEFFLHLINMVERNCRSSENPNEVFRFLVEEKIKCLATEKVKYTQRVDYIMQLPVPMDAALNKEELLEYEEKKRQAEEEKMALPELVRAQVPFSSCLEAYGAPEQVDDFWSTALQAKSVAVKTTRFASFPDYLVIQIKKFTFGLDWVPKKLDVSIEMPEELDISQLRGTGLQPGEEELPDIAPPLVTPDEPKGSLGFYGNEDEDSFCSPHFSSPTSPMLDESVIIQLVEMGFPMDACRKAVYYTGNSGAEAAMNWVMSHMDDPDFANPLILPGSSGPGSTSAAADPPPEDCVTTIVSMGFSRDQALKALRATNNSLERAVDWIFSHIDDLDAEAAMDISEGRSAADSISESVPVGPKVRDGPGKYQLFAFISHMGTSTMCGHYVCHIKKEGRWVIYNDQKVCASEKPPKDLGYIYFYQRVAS
Outline: as §1

USP54 = USP54 (UniProt Q70EL1)
Outline: as §1

USP7 = USP7 (UniProt Q93009)
Outline: as §1

USP8 = biological target: T5, USP8 (UniProt P40818)
T5 sequence (whole entry): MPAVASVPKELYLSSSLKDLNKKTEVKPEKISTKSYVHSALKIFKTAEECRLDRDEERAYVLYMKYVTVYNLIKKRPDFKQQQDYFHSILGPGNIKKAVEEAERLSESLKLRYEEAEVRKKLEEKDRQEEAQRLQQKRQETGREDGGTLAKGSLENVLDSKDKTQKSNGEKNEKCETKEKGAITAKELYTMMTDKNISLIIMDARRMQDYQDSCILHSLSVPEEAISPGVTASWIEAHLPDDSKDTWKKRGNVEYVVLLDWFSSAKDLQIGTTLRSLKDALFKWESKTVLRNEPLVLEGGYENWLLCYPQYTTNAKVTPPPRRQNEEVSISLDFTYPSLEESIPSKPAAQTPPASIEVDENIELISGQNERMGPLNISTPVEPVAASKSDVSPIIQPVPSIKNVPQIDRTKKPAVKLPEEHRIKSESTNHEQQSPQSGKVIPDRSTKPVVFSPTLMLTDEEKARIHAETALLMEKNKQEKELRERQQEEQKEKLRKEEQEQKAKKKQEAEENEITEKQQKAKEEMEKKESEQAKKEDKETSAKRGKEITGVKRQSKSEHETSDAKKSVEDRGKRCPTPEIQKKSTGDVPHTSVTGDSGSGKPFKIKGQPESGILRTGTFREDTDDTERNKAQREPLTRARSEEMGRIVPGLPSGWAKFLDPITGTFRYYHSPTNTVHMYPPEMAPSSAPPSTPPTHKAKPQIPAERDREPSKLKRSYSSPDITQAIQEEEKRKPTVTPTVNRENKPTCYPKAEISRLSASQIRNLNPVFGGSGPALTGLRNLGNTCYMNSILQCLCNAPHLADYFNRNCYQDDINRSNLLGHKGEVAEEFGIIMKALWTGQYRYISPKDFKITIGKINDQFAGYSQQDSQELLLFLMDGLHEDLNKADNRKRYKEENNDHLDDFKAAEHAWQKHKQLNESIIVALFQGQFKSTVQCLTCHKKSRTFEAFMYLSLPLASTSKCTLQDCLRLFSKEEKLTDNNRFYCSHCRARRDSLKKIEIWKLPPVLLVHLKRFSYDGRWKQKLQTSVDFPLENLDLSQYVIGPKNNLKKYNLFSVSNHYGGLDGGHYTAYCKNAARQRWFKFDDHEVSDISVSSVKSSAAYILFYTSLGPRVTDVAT
Outline: as §1

Measured: log2 ratio of Biotin-Ahx-Ub-VS probe labelling

USP46, sequence (P62068 whole entry): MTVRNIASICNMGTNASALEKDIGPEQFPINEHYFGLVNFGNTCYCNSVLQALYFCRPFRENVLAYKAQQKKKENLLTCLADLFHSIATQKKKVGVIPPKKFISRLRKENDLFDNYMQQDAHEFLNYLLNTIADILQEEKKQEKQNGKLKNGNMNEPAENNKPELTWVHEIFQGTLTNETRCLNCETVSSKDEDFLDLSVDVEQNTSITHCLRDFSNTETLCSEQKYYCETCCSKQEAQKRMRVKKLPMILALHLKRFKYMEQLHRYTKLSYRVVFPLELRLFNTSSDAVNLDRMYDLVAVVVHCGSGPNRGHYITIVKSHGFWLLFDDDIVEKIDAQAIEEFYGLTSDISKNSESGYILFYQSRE
USP7, sequence (Q93009 whole entry, looked up): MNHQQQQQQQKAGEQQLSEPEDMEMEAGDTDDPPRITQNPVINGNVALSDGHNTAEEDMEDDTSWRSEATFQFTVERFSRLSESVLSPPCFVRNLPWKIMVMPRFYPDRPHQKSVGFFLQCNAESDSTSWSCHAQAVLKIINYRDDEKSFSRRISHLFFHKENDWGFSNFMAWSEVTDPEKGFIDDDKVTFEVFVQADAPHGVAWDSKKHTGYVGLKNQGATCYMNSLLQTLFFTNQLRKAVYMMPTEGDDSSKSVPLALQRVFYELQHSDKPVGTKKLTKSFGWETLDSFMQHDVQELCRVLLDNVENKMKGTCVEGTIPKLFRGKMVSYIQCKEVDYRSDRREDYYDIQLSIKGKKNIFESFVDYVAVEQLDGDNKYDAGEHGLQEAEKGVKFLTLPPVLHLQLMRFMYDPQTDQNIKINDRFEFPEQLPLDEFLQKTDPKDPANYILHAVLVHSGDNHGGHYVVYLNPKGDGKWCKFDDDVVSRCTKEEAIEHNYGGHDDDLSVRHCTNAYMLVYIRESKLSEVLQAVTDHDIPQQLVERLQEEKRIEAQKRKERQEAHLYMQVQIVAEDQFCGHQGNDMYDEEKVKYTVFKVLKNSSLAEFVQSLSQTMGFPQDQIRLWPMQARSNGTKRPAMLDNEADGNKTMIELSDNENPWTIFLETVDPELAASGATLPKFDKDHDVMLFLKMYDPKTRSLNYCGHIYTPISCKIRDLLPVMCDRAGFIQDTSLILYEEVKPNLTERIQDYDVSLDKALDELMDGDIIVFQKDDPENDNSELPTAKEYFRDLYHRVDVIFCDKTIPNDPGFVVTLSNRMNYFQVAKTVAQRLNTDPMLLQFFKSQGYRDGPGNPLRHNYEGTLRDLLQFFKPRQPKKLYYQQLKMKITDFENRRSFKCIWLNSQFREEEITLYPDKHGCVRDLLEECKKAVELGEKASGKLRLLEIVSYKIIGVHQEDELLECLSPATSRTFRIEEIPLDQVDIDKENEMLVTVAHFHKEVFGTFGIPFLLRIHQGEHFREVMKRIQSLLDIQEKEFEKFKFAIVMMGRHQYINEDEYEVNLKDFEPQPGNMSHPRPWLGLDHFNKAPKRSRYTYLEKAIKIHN
USP54, sequence (Q70EL1 whole entry): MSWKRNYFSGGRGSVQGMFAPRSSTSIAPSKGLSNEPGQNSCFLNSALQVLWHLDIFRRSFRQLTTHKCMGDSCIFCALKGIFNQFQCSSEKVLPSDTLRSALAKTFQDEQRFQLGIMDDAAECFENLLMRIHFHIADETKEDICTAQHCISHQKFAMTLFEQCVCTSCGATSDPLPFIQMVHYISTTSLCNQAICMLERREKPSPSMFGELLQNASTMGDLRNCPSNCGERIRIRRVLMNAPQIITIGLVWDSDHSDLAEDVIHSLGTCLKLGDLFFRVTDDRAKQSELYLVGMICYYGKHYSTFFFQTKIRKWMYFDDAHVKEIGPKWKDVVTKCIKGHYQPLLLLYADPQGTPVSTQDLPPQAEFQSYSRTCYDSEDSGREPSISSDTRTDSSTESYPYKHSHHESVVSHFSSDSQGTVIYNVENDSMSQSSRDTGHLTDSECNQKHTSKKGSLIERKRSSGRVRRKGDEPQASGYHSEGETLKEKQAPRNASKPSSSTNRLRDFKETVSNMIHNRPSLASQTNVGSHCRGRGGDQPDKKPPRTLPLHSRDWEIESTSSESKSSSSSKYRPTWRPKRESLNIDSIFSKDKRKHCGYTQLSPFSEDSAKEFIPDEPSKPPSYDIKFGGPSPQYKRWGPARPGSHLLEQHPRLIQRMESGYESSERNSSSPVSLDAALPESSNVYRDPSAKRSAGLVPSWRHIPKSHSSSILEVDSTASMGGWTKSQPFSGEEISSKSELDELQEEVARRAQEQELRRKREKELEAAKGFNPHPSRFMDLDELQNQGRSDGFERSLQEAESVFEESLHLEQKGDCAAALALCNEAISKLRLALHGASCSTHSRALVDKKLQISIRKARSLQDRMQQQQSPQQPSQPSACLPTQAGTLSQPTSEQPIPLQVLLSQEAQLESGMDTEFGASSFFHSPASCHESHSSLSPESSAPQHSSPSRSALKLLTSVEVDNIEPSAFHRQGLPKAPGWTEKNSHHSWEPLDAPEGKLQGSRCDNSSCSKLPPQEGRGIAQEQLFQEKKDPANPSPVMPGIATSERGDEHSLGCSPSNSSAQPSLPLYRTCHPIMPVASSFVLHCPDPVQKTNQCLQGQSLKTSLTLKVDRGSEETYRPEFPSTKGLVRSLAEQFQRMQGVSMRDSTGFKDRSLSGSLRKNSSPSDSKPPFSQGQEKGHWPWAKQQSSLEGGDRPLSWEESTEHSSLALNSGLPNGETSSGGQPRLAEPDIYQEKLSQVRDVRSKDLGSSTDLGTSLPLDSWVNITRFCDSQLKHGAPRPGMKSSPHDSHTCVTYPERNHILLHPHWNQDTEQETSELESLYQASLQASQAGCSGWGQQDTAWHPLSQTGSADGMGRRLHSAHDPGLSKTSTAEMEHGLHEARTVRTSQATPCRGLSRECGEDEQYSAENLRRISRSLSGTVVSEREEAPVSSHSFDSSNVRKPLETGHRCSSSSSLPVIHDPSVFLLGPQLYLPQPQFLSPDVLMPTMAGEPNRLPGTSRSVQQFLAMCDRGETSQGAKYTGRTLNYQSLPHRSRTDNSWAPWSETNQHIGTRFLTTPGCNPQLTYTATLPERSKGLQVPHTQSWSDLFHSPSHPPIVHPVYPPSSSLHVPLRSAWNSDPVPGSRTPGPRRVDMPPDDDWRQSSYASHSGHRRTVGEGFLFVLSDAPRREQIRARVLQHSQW

Cl.Cn1nccc1C(NC(=O)CCl)c1ccccc1 (stereo not drawn)
active: USP47 -1.1
inactive: USP42 0.0316 | USP46 0.114 | USP48 -0.11 | USP5 0.239 | USP54 0.34 | USP7 -0.284 | USP8 -0.582
